Bioassay records (PubChem BioAssay)
Shiga inhibitor = Shiga toxin inhibition. Vero cells, Shiga toxin protein synthesis inhibition reporter. inhibition, % at 38.7 µM. 9.2% of 290,000 active; in the data active = inhibition mostly above about 28%, no sharp cut-off; inactive = mostly below about 43%; also: 0% is about no effect
Pf growth 48h = P. falciparum growth inhibition at 48 hours (one generation) | AID 504832 | P. falciparum luciferase growth in erythrocytes, 48 h | 5.9% of 310,000 active | Potency, µM (titrated, usually from 28.7 µM), inactives show top-dose activity change, negative = inhibition, most hits filed as inhibitors; also: potency is read from the fitted curve at half-maximal effect; % is scaled to controls: 0 for no effect and ±100 for the full control effect
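Luciferase-expressing parasites in RBCs, 2% Hct / 0.1% parasitemia final; RPMI 1640 + 0.5% Albumax; 37 C, 5% CO2, one generation; luminescence read-out, lower signal = inhibition.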
Sm TGR inh = blocks Schistosoma mansoni thioredoxin glutathione reductase. 3% of 360,000 active. Q962Y6. purified TGR, DTNB reduction, TNB absorbance 405 nm. Potency, µM (titrated, usually from 114 µM), inactives show at the highest dose activity change, negative = inhibition, most hits filed as inhibitors. AID 485364; also: potency is read from the fitted curve at half-maximal effect; % is scaled to controls: 0 for no effect and ±100 for the full control effect; nearly all actives have a fitted effect of over 60% in size
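TGR 20 nM + NADPH 100 uM (dispensed conc.), cpd preinc 15 min RT; start with NADPH (500 uM addition) then DTNB (15 mM addition). Kinetic TNB absorbance, 405 nm filter. Four-parameter Hill fit across titration.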
Pf growth 96h = P. falciparum growth inhibition at 96 hour, primary screen for plastid delayed-death inhibitors; P. falciparum luciferase reporter growth, 96 h; Potency, µM (top dose mostly 28.7 µM), for the others: top-dose activity change, negative = inhibition, most hits filed as inhibitors; 6.9% of 320,000 active; also: potency is read from the fitted curve at half-maximal effect; % is scaled to controls: 0 for no effect and ±100 for the full control effect
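Readout is luminescence from an integrated firefly luciferase in P. falciparum. Red cells, 2% hematocrit and 0.05% parasitemia final, were cultured with compound through two parasite generations (96 hours) at 37 C, 5% CO2.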
CHX counter = affects cycloheximide protein synthesis inhibition readout, counter-screen; cell reporter, cycloheximide protein synthesis inhibition counterscreen; max response, %; 12% of 300,000 active; AID 2314; in the data active = max response mostly above about 13%, no sharp cut-off; inactive = mostly below about 14%; also: read at 38.3 µM for the half of the compounds with a filed dose; 0% is about no effect
NS1 inh = inhibitors of influenza NS1 protein function; AID 2326; Potency, µM (titrated, usually from 46.1 µM), for inactives: top-dose activity, positive = more growth; 0.4% of 270,000 active; calls by dose curve; also: potency is read from the fitted curve at half-maximal effect; actives are rising curves; nearly all actives have a fitted effect of over 50% in size
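OD600 was taken as the measure of yeast growth restored by compound in an NS1-expressing S. cerevisiae strain. Cells had been washed out of glucose medium and diluted 1:100 into galactose -URA medium, pH 6.0.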
* hit, by the source's call; ? = inconclusive; . = no result shown; + = active, no number; [ ] = remark or other dose. Only some compounds are listed: those with a hit (about 21% of all), similar ones and a draw of the others. Unless noted, calls follow the shape of the dose curve; as a rule, active = well fitted curve in the direction sought with a large enough effect; inconclusive = small, poorly fitted or top-dose-only effect, or another doubt; inactive = no such curve, though single readings can be large; an effect the other way counts as inactive or inconclusive.

SMILES	Shiga inhibitor	Pf growth 48h	Sm TGR inh	Pf growth 96h	CHX counter	NS1 inh
CCOc1ccc(CNC(=O)c2sc3nc(C)cc(C)c3c2-n2cccc2)cc1	.	.	16%	.	.	.
Cc1ccc(NC(=O)CC2S/C(=N/c3nccs3)N(C)C2=O)c(C)c1 (stereo unspecified)	-12	.	-23%	?	4	1%
CCOC(=O)c1ccc2c(c1)[nH]c(=S)n2CC	88*	59%	0%	-5%	29*	-1%
COc1ccc(C2c3cc(OC)c(OC)cc3CC(=O)N2c2ccc(C)c(F)c2)cc1 (stereo unspecified)	.	.	11%	.	.	.
CCOC(=O)c1oc2cc(O)c(CC)cc2c(=O)c1-c1cscn1	0	5%	-3%	28%	16	.
O=C(OCC#CCSc1nnc(-c2ccc(Br)cc2)o1)c1ccco1	47*	43%	?	4%	19*	-3%
Cc1ccccc1C(=O)Nc1cccc(C(=O)N/N=C/c2ccccn2)c1	26	-17%	15%	14%	12*	-4%
CCN(CC)c1nc(N)c2c(N)n(-c3ccccc3C)c(=S)c(C#N)c2c1C#N	16	12%	8%	.	6	?
O=C(CCS(=O)(=O)c1ccccc1)Nc1nc2cc3c(cc2s1)OCO3	55	1%	10µM*	-23%	34*	-8%
O=C(COC(=O)CNC(=O)c1ccc(Cl)c([N+](=O)[O-])c1)NNC(=O)c1ccccc1F	.	22%	-2%	16%	.	.
O=C(Nc1ccccc1)C1CCCCC1	5	-14%	8%	-16%	6	2%
Cc1ccc(OC(=O)CCC(=O)Nc2ccc(S(=O)(=O)Nc3cc(C)on3)cc2)cc1	2	-12%	-22%	22%	-2	4%
CC1(C)Cc2c(cnn2-c2ccccc2)C(NC(=O)CCc2ccc(=O)[nH]n2)C1 (stereo unspecified)	14	-8%	-18%	-6%	-2	4%
COc1cc(NC(=S)NCc2cccnc2)c(OC)cc1Cl	-13	5%	?	12µM*	-2	.
COc1cccc(-c2nc(-c3ccc(NC(=O)c4cccnc4)cc3)no2)c1	-12	?	0%	12µM*	-3	-9%
Cc1ccc(N2C(=O)C3NN=C(C(=O)OCc4ccccc4)C3C2=O)c(C)c1 (stereo unspecified)	15	4%	-11%	-4%	-4	-6%
C/C(=N\NC(=O)C1CC1)c1ccc2c(c1)OCCO2	44	32%	6%	5%	28*	-1%
O=C(NCc1ccccc1)C1Cc2ccccc2CN1C(=O)c1ccco1 (stereo unspecified)	6	-8%	35µM*	5%	-3	.
N/C(CS(=O)(=O)c1ccccc1)=N\OC(=O)c1ccc(F)cc1	109*	43%	4%	5%	28*	6%
N#Cc1nc(-c2ccco2)oc1NCc1ccco1	15	-3%	-1%	?	7	-91%
COc1cccc(NC(=O)Nc2cccs2)c1	41	?	?	3%	24*	17%
O=C(CC1S/C(=N/N=C2CCCCCC2)NC1=O)Nc1ccccc1C(F)(F)F (stereo unspecified)	-4	-55%	7%	-12%	4	1%
CCOC(=O)c1[nH]c2ccc(F)cc2c1NC(=O)C(C)N1CCc2cc(OC)c(OC)cc2C1 (stereo unspecified)	-17	15µM*	-27%	?	-2	-87%
Cc1ccc(SCCC(=O)NC2CC2)cc1	5	20%	0%[57.1 µM]	-1%	8	-2%
Cc1cc2nc(-c3ccc(NC(=O)c4ccc(OCC(C)C)cc4)cc3)oc2cc1C	.	.	-2%	.	.	.
SMILES	Shiga inhibitor	Pf growth 48h	Sm TGR inh	Pf growth 96h	CHX counter	NS1 inh
O=C(c1ccc2c(c1)N(Cc1cccc(Cl)c1)C(=O)c1ccccc1S2(=O)=O)N1CCCCCC1	.	.	12%	.	.	.
CCCN(CCC)C(=O)c1ccc2c(c1)S(=O)(=O)c1ccccc1C2=O	0	?	0%	?	13	-15%
c1ccc(-c2csc3ncnc(N4CCN(Cc5ccc6c(c5)OCO6)CC4)c23)cc1	-2	13µM*	18µM*	?	-4	7%
COC(=O)C1=C(C)NC(C)=C(C(=O)OCCN(C)Cc2ccccc2)C1c1cccc([N+](=O)[O-])c1 (stereo unspecified)	-16	1.7µM*	-2%	2.1µM*	-3	-26%
CC(NC(=O)c1ccc(N(C)C)c([N+](=O)[O-])c1)c1ccc(-n2ccnc2)cc1 (stereo unspecified)	-4	-11%	-2%	?	-2	-12%
O=C(Nc1cccnc1)c1ccc(COCC(F)(F)F)cc1	38*	36%	4%	.	12*	?
O=C(N/N=C/c1ccco1)c1ccc2nc[nH]c2c1	10	12%	?	225%	1	-2%
Cc1c(C)c(C)c(S(=O)(=O)NCCC(=O)N2CCN(Cc3ccc(C#N)cc3)CC2)c(C)c1C	.	-1%	-13%	20%	.	.
O=C(c1ccccc1)c1cc2ccccc2o1	80*	102%	0%	20%	38*	-54%
CCCCc1nc2cc(C(=O)N3CCNC(=O)C3CC(=O)OC)ccc2o1 (stereo unspecified)	8	29%	31%	?	15*	6%
Cc1noc(C)c1COc1ccc(C(=O)NCC(c2c(F)cccc2Cl)N(C)C)cc1 (stereo unspecified)	.	?	-6%	9.3µM*	.	.
CCOC(=O)C1=C(C)N(CCCCCC(=O)O)C(=O)NC1c1cccc([N+](=O)[O-])c1 (stereo unspecified)	-8	-3%	-21%	4%	-4	4%
O=C(CCN1C(=O)c2ccccc2C1=O)Nc1ccccc1C(F)(F)F	3	30%	7%	-1%	-3	0%
O=C1NC(=S)N(c2ccc(F)cc2)C(=O)/C1=C/c1ccccc1O	37	.	?	35%	12*	-2%
O=C(Nc1ccccc1)OCCOc1ccccc1Br	28*	49%	0%	?	35*	-9%
Cc1ccccc1/C(N)=N/OC(=O)N1c2ccccc2Sc2ccccc21	7	?	0%	10µM*	7	-43%
COc1ccc(CNc2ccc3c(c2)nc(C)n3C)cc1OC	58*	55%	-14%	7%	44*	-8%
O=C(CCN1C(=O)c2ccccc2S1(=O)=O)Nc1ccc(F)c(F)c1F	.	?	-1%	17%	.	.
N=c1sccn1CC(=O)Nc1ccc(Cl)cc1[N+](=O)[O-]	4	20%	40µM*	25%	-2	2%
COc1ccc(-c2nc(-c3cccc(C)c3)no2)cc1OC	60*	402%	0%	.	25*	-9%
